The supplement of paper PMC4022240
± gives the standard deviation.

What was measured:
Assay in all cases: peptide microarray binding signal (635 nm), min-max normalized on array (fraction of array maximum); higher = stronger binding
Conditions in all cases: peptide region: H3 1-13
[1] = molecular target: T1, HaloTag-ATRX ADD domain (163-292)
T1 chain: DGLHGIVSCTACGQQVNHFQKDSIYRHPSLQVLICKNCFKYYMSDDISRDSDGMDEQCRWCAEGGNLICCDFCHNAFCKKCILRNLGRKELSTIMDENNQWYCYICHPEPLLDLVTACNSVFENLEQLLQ
Procedure: (§1)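 Histone 13-mer peptides were synthesized as cellulose conjugates with a C-terminal 20-atom PEG linker and printed in triplicate on nitrocellulose. The sequence given is the unmodified backbone; PTMs (Kme1/2/3, Kac, Sph/Tph, Rme/Rme2a/Rme2s, Rcit) are listed in the label and the 'peptide modifications' condition. Slides were probed at 4 °C for 1 h with biotin-labelled (HQ)5-HaloTag reader fusions (ATRX-ADD, ING2-PHD) then streptavidin-Alexa647, or with rabbit histone antibodies then anti-rabbit Alexa647. The mean 635 nm signal of the triplicate spots was scaled 0-1 between the lowest and highest values on each array.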

[2] = molecular target: HaloTag-ING2 PHD (mouse Ing2 200-280)
Procedure: as §1

[3] = molecular target: anti-H3K4me3 antibody ab8580
Procedure: as §1

[4] = molecular target: anti-H3K9me3 antibody ab8898
Procedure: as §1

[5] = peptide modifications: H3R2cit H3K4me3, binder concentration: 1:2,000 dilution
[6] = peptide modifications: H3R2cit H3K4me3, binder concentration: 1:10,000 dilution
[7] = peptide modifications: H3K9me3 H3S10ph, binder concentration: 1:2,000 dilution
[8] = peptide modifications: H3K9me3 H3S10ph, binder concentration: 1:10,000 dilution
[9] = peptide modifications: H3R2cit H3K4ac, binder concentration: 1:2,000 dilution
[10] = peptide modifications: H3R2cit H3K4ac, binder concentration: 1:10,000 dilution
[11] = peptide modifications: H3R2cit H3K9me2, binder concentration: 1:2,000 dilution
[12] = peptide modifications: H3R2cit H3K9me2, binder concentration: 1:10,000 dilution
[13] = peptide modifications: H3R2cit H3K9ac, binder concentration: 1:2,000 dilution
[14] = peptide modifications: H3R2cit H3K9ac, binder concentration: 1:10,000 dilution
[15] = peptide modifications: H3K9me3, binder concentration: 1:2,000 dilution
[16] = peptide modifications: H3K9me3, binder concentration: 1:10,000 dilution
[17] = peptide modifications: H3R2cit H3K4me1, binder concentration: 1:2,000 dilution
[18] = peptide modifications: H3R2cit H3K4me1, binder concentration: 1:10,000 dilution
[19] = peptide modifications: H3R2cit H3K4me2, binder concentration: 1:2,000 dilution
[20] = peptide modifications: H3R2cit H3K4me2, binder concentration: 1:10,000 dilution
[21] = peptide modifications: H3K9me2 H3S10ph, binder concentration: 1:2,000 dilution
[22] = peptide modifications: H3K9me2 H3S10ph, binder concentration: 1:10,000 dilution
[23] = peptide modifications: H3R2cit H3K9me1, binder concentration: 1:2,000 dilution
[24] = peptide modifications: H3R2cit H3K9me1, binder concentration: 1:10,000 dilution

ARTKQTARKSTGG [H3 1-13 A Rcit T Kme3 Q T A R K S T G G]
peptide microarray binding signal ([1]; peptide modifications: H3R2cit H3K4me3, binder concentration: 50 nM): 0.0156 ± 0.00085
peptide microarray binding signal ([1]; peptide modifications: H3R2cit H3K4me3, binder concentration: 500 nM): 0.0357 ± 0.0095
peptide microarray binding signal ([2]; peptide modifications: H3R2cit H3K4me3, binder concentration: 10 nM): 0.131 ± 0.042
peptide microarray binding signal ([2]; peptide modifications: H3R2cit H3K4me3, binder concentration: 100 nM): 0.19 ± 0.089
peptide microarray binding signal [3, 5]: 0.476 ± 0.19
peptide microarray binding signal [3, 6]: 0.28 ± 0.066
peptide microarray binding signal [4, 5]: 0.0852 ± 0.028
peptide microarray binding signal [4, 6]: 0.0601 ± 0.039

ARTKQTARKSTGG [H3 1-13 A R T K Q T A R Kme3 Sph T G G]
peptide microarray binding signal ([1]; peptide modifications: H3K9me3 H3S10ph, binder concentration: 50 nM): 0.188 ± 0.014
peptide microarray binding signal ([1]; peptide modifications: H3K9me3 H3S10ph, binder concentration: 500 nM): 0.207 ± 0.011
peptide microarray binding signal ([2]; peptide modifications: H3K9me3 H3S10ph, binder concentration: 10 nM): 0.00597 ± 0.00034
peptide microarray binding signal ([2]; peptide modifications: H3K9me3 H3S10ph, binder concentration: 100 nM): 0.0173 ± 0.0046
peptide microarray binding signal [3, 7]: 0.00283 ± 0.001
peptide microarray binding signal [3, 8]: 0.000913 ± 0.00014
peptide microarray binding signal [4, 7]: 0.085 ± 0.021
peptide microarray binding signal [4, 8]: 0.049 ± 0.01

ARTKQTARKSTGG [H3 1-13 A Rcit T Kac Q T A R K S T G G]
peptide microarray binding signal ([1]; peptide modifications: H3R2cit H3K4ac, binder concentration: 50 nM): 0.0109 ± 0.00013
peptide microarray binding signal ([1]; peptide modifications: H3R2cit H3K4ac, binder concentration: 500 nM): 0.045 ± 0.0051
peptide microarray binding signal ([2]; peptide modifications: H3R2cit H3K4ac, binder concentration: 10 nM): 0.0563 ± 0.014
peptide microarray binding signal ([2]; peptide modifications: H3R2cit H3K4ac, binder concentration: 100 nM): 0.125 ± 0.011
peptide microarray binding signal [3, 9]: 0.00725 ± 0.0029
peptide microarray binding signal [3, 10]: 0.00656 ± 0.0011
peptide microarray binding signal [4, 9]: 0.00782 ± 0.0003
peptide microarray binding signal [4, 10]: 0.0049 ± 0.00038

ARTKQTARKSTGG [H3 1-13 A Rcit T K Q T A R Kme2 S T G G]
peptide microarray binding signal ([1]; peptide modifications: H3R2cit H3K9me2, binder concentration: 50 nM): 0.0526 ± 0.0021
peptide microarray binding signal ([1]; peptide modifications: H3R2cit H3K9me2, binder concentration: 500 nM): 0.112 ± 0.0057
peptide microarray binding signal ([2]; peptide modifications: H3R2cit H3K9me2, binder concentration: 10 nM): 0.0306 ± 0.0059
peptide microarray binding signal ([2]; peptide modifications: H3R2cit H3K9me2, binder concentration: 100 nM): 0.056 ± 0.011
peptide microarray binding signal [3, 11]: 0.0151 ± 0.001
peptide microarray binding signal [3, 12]: 0.013 ± 0.0011
peptide microarray binding signal [4, 11]: 0.0265 ± 0.0012
peptide microarray binding signal [4, 12]: 0.00986 ± 0.00045

ARTKQTARKSTGG [H3 1-13 A Rcit T K Q T A R Kac S T G G]
peptide microarray binding signal ([1]; peptide modifications: H3R2cit H3K9ac, binder concentration: 50 nM): 0.0152 ± 0.00082
peptide microarray binding signal ([1]; peptide modifications: H3R2cit H3K9ac, binder concentration: 500 nM): 0.0454 ± 0.005
peptide microarray binding signal ([2]; peptide modifications: H3R2cit H3K9ac, binder concentration: 10 nM): 0.0489 ± 0.0051
peptide microarray binding signal ([2]; peptide modifications: H3R2cit H3K9ac, binder concentration: 100 nM): 0.0881 ± 0.024
peptide microarray binding signal [3, 13]: 0.0231 ± 0.0037
peptide microarray binding signal [3, 14]: 0.0127 ± 0.00061
peptide microarray binding signal [4, 13]: 0.00818 ± 0.001
peptide microarray binding signal [4, 14]: 0.00502 ± 0.00055

ARTKQTARKSTGG [H3 1-13 A R T K Q T A R Kme3 S T G G]
peptide microarray binding signal ([1]; peptide modifications: H3K9me3, binder concentration: 50 nM): 0.422 ± 0.025
peptide microarray binding signal ([1]; peptide modifications: H3K9me3, binder concentration: 500 nM): 0.417 ± 0.049
peptide microarray binding signal ([2]; peptide modifications: H3K9me3, binder concentration: 10 nM): 0.0205 ± 0.0055
peptide microarray binding signal ([2]; peptide modifications: H3K9me3, binder concentration: 100 nM): 0.0183 ± 0.0029
peptide microarray binding signal [3, 15]: 0.0544 ± 0.038
peptide microarray binding signal [3, 16]: 0.0262 ± 0.0086
peptide microarray binding signal [4, 15]: 0.228 ± 0.047
peptide microarray binding signal [4, 16]: 0.169 ± 0.11

ARTKQTARKSTGG [H3 1-13 A Rcit T Kme Q T A R K S T G G]
peptide microarray binding signal ([1]; peptide modifications: H3R2cit H3K4me1, binder concentration: 50 nM): 0.00831 ± 0.00021
peptide microarray binding signal ([1]; peptide modifications: H3R2cit H3K4me1, binder concentration: 500 nM): 0.0204 ± 0.0024
peptide microarray binding signal ([2]; peptide modifications: H3R2cit H3K4me1, binder concentration: 10 nM): 0.0217 ± 0.0012
peptide microarray binding signal ([2]; peptide modifications: H3R2cit H3K4me1, binder concentration: 100 nM): 0.148 ± 0.015
peptide microarray binding signal [3, 17]: 0.0371 ± 0.0013
peptide microarray binding signal [3, 18]: 0.02 ± 0.0022
peptide microarray binding signal [4, 17]: 0.00468 ± 0.0004
peptide microarray binding signal [4, 18]: 0.00202 ± 3.2e-05

ARTKQTARKSTGG [H3 1-13 A Rcit T Kme2 Q T A R K S T G G]
peptide microarray binding signal ([1]; peptide modifications: H3R2cit H3K4me2, binder concentration: 50 nM): 0.00959 ± 0.00044
peptide microarray binding signal ([1]; peptide modifications: H3R2cit H3K4me2, binder concentration: 500 nM): 0.0222 ± 0.0016
peptide microarray binding signal ([2]; peptide modifications: H3R2cit H3K4me2, binder concentration: 10 nM): 0.0839 ± 0.0012
peptide microarray binding signal ([2]; peptide modifications: H3R2cit H3K4me2, binder concentration: 100 nM): 0.149 ± 0.043
peptide microarray binding signal [3, 19]: 0.126 ± 0.023
peptide microarray binding signal [3, 20]: 0.128 ± 0.017
peptide microarray binding signal [4, 19]: 0.00533 ± 0.00032
peptide microarray binding signal [4, 20]: 0.00352 ± 0.00019

ARTKQTARKSTGG [H3 1-13 A R T K Q T A R Kme2 Sph T G G]
peptide microarray binding signal ([1]; peptide modifications: H3K9me2 H3S10ph, binder concentration: 50 nM): 0.0356 ± 0.0038
peptide microarray binding signal ([1]; peptide modifications: H3K9me2 H3S10ph, binder concentration: 500 nM): 0.0593 ± 0.0025
peptide microarray binding signal ([2]; peptide modifications: H3K9me2 H3S10ph, binder concentration: 10 nM): 0.00615 ± 8.7e-05
peptide microarray binding signal ([2]; peptide modifications: H3K9me2 H3S10ph, binder concentration: 100 nM): 0.0145 ± 0.0016
peptide microarray binding signal [3, 21]: 0.00119 ± 1.7e-05
peptide microarray binding signal [3, 22]: 0.000456 ± 3.6e-05
peptide microarray binding signal [4, 21]: 0.0144 ± 0.0017
peptide microarray binding signal [4, 22]: 0.00375 ± 0.00021

ARTKQTARKSTGG [H3 1-13 A Rcit T K Q T A R Kme S T G G]
peptide microarray binding signal ([1]; peptide modifications: H3R2cit H3K9me1, binder concentration: 50 nM): 0.0233 ± 0.0034
peptide microarray binding signal ([1]; peptide modifications: H3R2cit H3K9me1, binder concentration: 500 nM): 0.0804 ± 0.019
peptide microarray binding signal ([2]; peptide modifications: H3R2cit H3K9me1, binder concentration: 10 nM): 0.0313 ± 0.0068
peptide microarray binding signal ([2]; peptide modifications: H3R2cit H3K9me1, binder concentration: 100 nM): 0.0512 ± 0.0034
peptide microarray binding signal [3, 23]: 0.00831 ± 0.0015
peptide microarray binding signal [3, 24]: 0.0097 ± 0.00085
peptide microarray binding signal [4, 23]: 0.0064 ± 0.00042
peptide microarray binding signal [4, 24]: 0.00375 ± 0.00014
